Experimental data reported in PubChem BioAssay (NCATS).
Inconclusive results are not listed. Active and inactive are the calls of the source. Unless noted, calls come from the whole dose curve; as a rule, active = well fitted curve in the direction sought with a large enough effect; inconclusive = small, poorly fitted or top-dose-only effect, or another doubt; inactive = no such curve, though single readings can be large; an effect the other way counts as inactive or inconclusive.

target: Alpha-galactosidase (Coffea arabica) (UniProt Q42656); experiment: Counterscreen for Glucocerebrosidase Inhibitors: qHTS Assay for Coffee Bean alpha-Galactosidase at pH 4.5 (AID 957); settings: purified coffee bean alpha-galactosidase, fluorogenic substrate; series mostly up to 76.9 µM;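 note: plate controls were enzyme alone for no effect and no enzyme for full effect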
Sequence (Q42656 whole entry, looked up): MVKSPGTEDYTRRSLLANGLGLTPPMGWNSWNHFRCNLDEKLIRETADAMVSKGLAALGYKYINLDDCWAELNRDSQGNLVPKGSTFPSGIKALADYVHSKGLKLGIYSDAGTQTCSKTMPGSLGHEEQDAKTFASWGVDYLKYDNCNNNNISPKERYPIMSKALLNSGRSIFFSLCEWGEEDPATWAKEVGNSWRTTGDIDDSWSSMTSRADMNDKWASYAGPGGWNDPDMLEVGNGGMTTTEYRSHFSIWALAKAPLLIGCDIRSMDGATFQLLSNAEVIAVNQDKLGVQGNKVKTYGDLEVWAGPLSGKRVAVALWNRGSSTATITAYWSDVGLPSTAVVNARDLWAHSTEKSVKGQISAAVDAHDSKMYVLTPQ
Method in brief: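 Quantitative HTS of compounds (0.7 nM to 77 uM) against coffee bean alpha-galactosidase at pH 4.5, measuring 4-methylumbelliferone fluorescence released from 80 uM substrate.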

Compound	outcome
O=c1ccc2ccc(O)c(O)c2o1	inactive
O=C1NC(=O)c2cc(Nc3ccccc3)c(Nc3ccccc3)cc21	inactive
CCCCCCN(CCCCCC)C(=O)Cc1c(-c2ccc(F)cc2)[nH]c2ccccc12	inactive

target: Alpha-galactosidase (Coffea arabica) (UniProt Q42656); experiment: Counterscreen for Glucocerebrosidase Inhibitors: qHTS Assay for Coffee Bean alpha-Galactosidase at pH 5.9 (AID 998); settings: coffee bean alpha-galactosidase enzyme assay; series mostly up to 76.9 µM;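 note: plate controls were uninhibited enzyme for no effect and no-enzyme basal signal for full effect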
Method in brief: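 Fluorogenic 4-MU substrate hydrolysis, 80 uM substrate and 2 nM coffee bean alpha-galactosidase, pH 5.9 citrate buffer, 20 min at room temperature, then NaOH/glycine stop. Titration 0.7 nM–77 uM, normalized to no-enzyme and enzyme controls, AC50 via Hill equation.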

Compound	outcome
O=c1ccc2ccc(O)c(O)c2o1	inactive
O=C1NC(=O)c2cc(Nc3ccccc3)c(Nc3ccccc3)cc21	inactive
CCCCCCN(CCCCCC)C(=O)Cc1c(-c2ccc(F)cc2)[nH]c2ccccc12	inactive

tested on: not listed separately; experiment: qHTS profiling of the MIPE4 collection as inhibitors of Plasmodium falciparum (DD2) proliferation (AID 743345; call rule not given here); settings: P. falciparum Dd2 in erythrocytes, SYBR Green DNA, 72 h; at 28.5 µM (top of the series) unless noted
Method in brief: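 Parasite DNA was quantified by SYBR Green I fluorescence (ex 485, em 535 nm) after overnight lysis in saponin/Triton buffer at room temperature. Cultures at 0.3% parasitemia and 2.5% hematocrit were first exposed to compound for 72 h at 37 C; signals were normalised to artemisinin (0.29 uM) and vehicle wells.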

Compound	parasite growth remaining, % of DMSO control (lower = more inhibition)
NC(=O)c1ncn([C@@H]2O[C@H](CO)[C@@H](O)[C@@H]2O)n1	90.2%
CN(C)CCOc1ccc(C(=C(CCCl)c2ccccc2)c2ccccc2)cc1	55.4%
C#Cc1cccc(Nc2ncnc3cc(OCCOC)c(OCCO)cc23)c1	36.9%

tested on: not listed separately; experiment: qHTS for Inhibitors of the Functional Ribonucleoprotein Complex (vRNP) of Lassa (LASV) Arenavirus: Viability assay - alamar blue signal for LASV Primary Screen (AID 1347083; calls by dose curve; tested in HEK293 reporter line; note: nearly all actives have a fitted effect of over 80% in size; note: potency is the fitted concentration of half-maximal effect); settings: cell viability, alamar blue fluorescence (LASV minigenome counter-screen); series mostly up to 57.5 µM

Compound	Potency
Cc1cc(C(=O)N2CCN(c3cccc(Cl)c3)CC2)n(-c2ccccc2)n1	0.611 µM (active)
CS(=O)(=O)N1CCc2c(-c3cnc(N)nc3)nc(N3CCOCC3)nc21	0.273 µM (active)
NC(=O)c1ncn([C@@H]2O[C@H](CO)[C@@H](O)[C@@H]2O)n1	inactive
CC(C)CNc1ccnc(NCc2csc(-c3ccccc3)n2)n1	13.7 µM (active)
O=c1ccc2ccc(O)c(O)c2o1	inactive
CNC(=O)c1ccc(Nc2cc(Nc3ccccc3S(=O)(=O)C(C)C)c3cc[nH]c3n2)nc1	8.63 µM (active)
C[C@@H](NC(=O)c1ncnc(N)c1Cl)c1ncc(C(=O)Nc2cc(C(F)(F)F)c(Cl)cn2)s1	24.3 µM (active)
COCCOc1ccc2c(c1)ncn2-c1ccc2cccc(N3CCC(N)CC3)c2n1	24.3 µM (active)
Cc1cnc(Nc2ccc(CN3CCOCC3)cc2)nc1Nc1cccc(S(=O)(=O)NC(C)(C)C)c1	4.32 µM (active)
Cc1ccn(-c2ccc(-c3ncco3)cc2)c(=O)c1-c1ccc2nc(N)ncc2c1	3.43 µM (active)
NC(=O)N1CCC(CC(=O)N2CCC([C@H]3c4ncc(Br)cc4CCc4cc(Cl)cc(Br)c43)CC2)CC1	inactive
C[C@]12CC[C@@H]3c4ccc(O)cc4CC[C@H]3[C@H]1CC[C@H]2O	9.68 µM (active)
C[C@@H]1C[C@@H]2O[C@H]2/C=C\C=C\C(=O)Cc2c(Cl)c(O)cc(O)c2C(=O)O1	6.31 µM (active)
COc1ccc(C=Cc2cc(OC)c(OC)c(OC)c2)cc1NC(=O)[C@H](N)CO	0.0022 µM (active)
COc1cc2ncnc(Nc3cccc(Br)c3)c2cc1OC	0.344 µM (active)
CN(C)CCOc1ccc(C(=C(CCCl)c2ccccc2)c2ccccc2)cc1	12.2 µM (active)
CN(C)N=Nc1nc[nH]c1C(N)=O	17.2 µM (active)

Compound	Potency
O=C1NC(=O)c2cc(Nc3ccccc3)c(Nc3ccccc3)cc21	inactive
Cc1ccc(NC(=O)c2cccc(N(C)C)c2)cc1NC(=O)c1ccc(O)cc1	12.2 µM (active)
Cc1c(Cn2c(C)nc3c(C(=O)O)cc(N4CCOCC4)cc32)cccc1C(F)(F)F	1.09 µM (active)
CCCCCCN(CCCCCC)C(=O)Cc1c(-c2ccc(F)cc2)[nH]c2ccccc12	inactive
CNC1CCC(N(Cc2cccc(-c3ccncc3)c2)C(=O)c2sc3ccccc3c2Cl)CC1 (stereo not drawn)	30.6 µM (active)
NC(=O)Nc1cc(-c2ccc(CN3CCOCC3)cc2)sc1C(N)=O	7.69 µM (active)
CCOC(=O)C1=C(C)NC(=S)NC1c1cccc(O)c1 (stereo not drawn)	0.344 µM (active)
Cc1c(NC(=O)OC[C@@H]2COCCN2)cn2ncnc(Nc3ccc4c(cnn4Cc4cccc(F)c4)c3)c12	1.22 µM (active)
O=C(Nc1cccc(Br)c1)c1cccc(S(=O)(=O)N2CCCCCC2)c1	24.3 µM (active)
COc1ccc(S(=O)(=O)Nc2cccnc2Nc2ccc(O)cc2)cc1	0.273 µM (active)
c1ccc2c(Cc3c[nH]c4ccccc34)c[nH]c2c1	4.32 µM (active)
CC1=C(CC(=O)O)c2cc(F)ccc2C1=Cc1ccc(S(C)=O)cc1 (stereo not drawn)	38.5 µM (active)
Nc1nc(N)c2nc(-c3cccc(O)c3)c(-c3cccc(O)c3)nc2n1	8.63 µM (active)
Cn1cc(C2=C(c3c4n(c5ccccc35)CCC(CN)C4)C(=O)NC2=O)c2ccccc21 (stereo not drawn)	17.2 µM (active)
C[C@@H]1COC(Nc2ccc3ncnc(Nc4ccc(OCc5nccs5)c(Cl)c4)c3c2)=N1	1.53 µM (active)
C#Cc1cccc(Nc2ncnc3cc(OCCOC)c(OCCO)cc23)c1	10.9 µM (active)
c1cc(N[C@@H]2CCNC2)nc(-c2cnc3ccc(-c4cn[nH]c4)cn23)c1	10.9 µM (active)
